# Source: PubChem BioAssay (NCI)
# The panel holds about 83,000 compounds, 20% with a hit somewhere; the sample as a whole holds those more often.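 The test compound was applied at a single concentration to cells in 96-well plates for 48 hours, and percent growth was recorded.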 A number with no mark means an inactive call. Calls of active or inactive are those of the source. How the source made its calls: active means growth percent below 10; inactive means the rest.
# How the values were obtained:
# Test in all cases: NCI-60 one-dose screen, 48 h (100 = growth as untreated, 0 = no growth, -100 = all killed)
# Settings in all cases: 10 µM unless noted
# [1] = tested on: NCI-H23 lung
# [2] = tested on: NCI-H226 lung
# [3] = tested on: NCI-H322M lung
# [4] = tested on: HOP-62 NSCLC
# [5] = tested on: NCI-H460 lung
# [6] = tested on: HOP-92 NSCLC
# [7] = tested on: NCI-H522 lung
# [8] = tested on: A549/ATCC NSCLC
# [9] = tested on: 786-0 renal
# [10] = tested on: COLO 205 colon
# [11] = tested on: DU-145 prostate
# [12] = tested on: K-562 leukemia
# [13] = tested on: MALME-3M melanoma
# [14] = tested on: MDA-MB-231 breast
# [15] = tested on: RXF 393 renal
# [16] = tested on: SF-268 CNS
# [17] = tested on: SF-295 CNS
# [18] = tested on: SF-539 CNS
# [19] = tested on: UACC-257 melanoma
# [20] = tested on: M14 melanoma
Compound,growth [1],growth [2],growth [3] [%],growth [4] [%],growth [5],growth [6],growth [7],growth [8] [%],growth [9],growth [10],growth [11] [%],growth [12],growth [13],growth [14],growth [15],growth [16],growth [17],growth [18],growth [19] [%],growth [20]
CCOC(=O)C(=Cc1cccc(Cl)c1)C(=O)OCC,57.2%,-65.4% (active),84.2,85.2,74.4%,13.2%,-42.9% (active),46.9,7.82% (active),-2.83% (active),28,-11.1% (active),-27.5% (active),1.37% (active),-27.8% (active),26.4%,77.2%,9.28% (active),26.1,11.9%
CN(C)C1CCN(Cc2ccc(NC(=O)c3cncc(C#Cc4cnc(N)c5ncccc45)c3)cc2C(F)(F)F)CC1,84.7%,90%,112,75.5,0.477% (active),66.4%,84.9%,72.2,-78.9% (active),69.6%,64.1,1.29% (active),-63.1% (active),2.48% (active),19.4%,81.3%,93.9%,59.6%,15.5,-73.6% (active)
COc1ccc(/C=C2\COc3ccc(O)c(O)c3C2=O)cc1,33.2%,67.4%,47.9,10.8,19.2%,-6.45% (active),-60.5% (active),38.1,-40.9% (active),66.2%,19.4,13.4%,-26.3% (active),-11.4% (active),2.29% (active),2.86% (active),48.5%,-36.9% (active),14.8,8.06% (active)
CNc1nc(S(=O)c2ccc(C#N)cc2)nc2ccccc12 (stereo not given),78.4%,81.1%,99.6,98.5,85.2%,75%,50.3%,90.1,97.5%,91.6%,40.6,24.9%,54.8%,54.8%,62.9%,87.8%,99.5%,92%,85.3,71.5%
Oc1c(Cl)cc(Cl)cc1/C=N/Nc1nnc(N/N=C/c2cc(Cl)cc(Cl)c2O)c2ccccc12,-20.6% (active),-37.5% (active),21,20.6,0.0293% (active),13.9%,14.1%,22.8,-22.2% (active),8.23% (active),21.8,9.41% (active),10.4%,21.3%,-16.3% (active),6.61% (active),-1.51% (active),-17.7% (active),38.5,5.83% (active)
C/C(Nc1ccc(Cl)c(Cl)c1)=C1\CCOC1=O,93.3%,90.4%,101,80.3,92.5%,75.6%,58%,88.6,81.7%,134%,106,86.8%,109%,95%,92.2%,106%,86.7%,98.5%,98.3,81.3%
O=c1oc2ccccc2cc1C1=NN=C(SCc2ccccc2)SC1,94.9%,96.6%,102,82.9,112%,87.2%,89.2%,96.6,94.8%,113%,100,91.4%,99.3%,101%,109%,97.1%,98.9%,96.5%,110,95.7%
Cc1c(-c2nc3ccc(F)cc3c(=O)[nH]2)c2ccccc2n1C,50.5%,61.1%,78.5,38.4,16.2%,60.5%,42%,46.4,37.9%,30.9%,53.6,15%,48.4%,57.8%,14.3%,54.1%,15.1%,23.8%,55,18.2%
